# Results reported in PubChem BioAssay (NCATS).
# Records with an inconclusive call do not appear. Where a call stands in place of a potency, no number is given. The source holds several records for some structures; these can differ, active in one and inactive in another. The source made the active and inactive calls. Calls come from the whole dose curve; as a rule, active = well fitted inhibition curve with a large enough effect; inconclusive = small, poorly fitted or top-dose-only effect; inactive = flat fitted curve, though single readings scatter.
# Biological target: Voltage-gated inwardly rectifying potassium channel KCNH2 (Homo sapiens) (UniProt Q12809)
# Sequence (Q12809 whole entry, looked up): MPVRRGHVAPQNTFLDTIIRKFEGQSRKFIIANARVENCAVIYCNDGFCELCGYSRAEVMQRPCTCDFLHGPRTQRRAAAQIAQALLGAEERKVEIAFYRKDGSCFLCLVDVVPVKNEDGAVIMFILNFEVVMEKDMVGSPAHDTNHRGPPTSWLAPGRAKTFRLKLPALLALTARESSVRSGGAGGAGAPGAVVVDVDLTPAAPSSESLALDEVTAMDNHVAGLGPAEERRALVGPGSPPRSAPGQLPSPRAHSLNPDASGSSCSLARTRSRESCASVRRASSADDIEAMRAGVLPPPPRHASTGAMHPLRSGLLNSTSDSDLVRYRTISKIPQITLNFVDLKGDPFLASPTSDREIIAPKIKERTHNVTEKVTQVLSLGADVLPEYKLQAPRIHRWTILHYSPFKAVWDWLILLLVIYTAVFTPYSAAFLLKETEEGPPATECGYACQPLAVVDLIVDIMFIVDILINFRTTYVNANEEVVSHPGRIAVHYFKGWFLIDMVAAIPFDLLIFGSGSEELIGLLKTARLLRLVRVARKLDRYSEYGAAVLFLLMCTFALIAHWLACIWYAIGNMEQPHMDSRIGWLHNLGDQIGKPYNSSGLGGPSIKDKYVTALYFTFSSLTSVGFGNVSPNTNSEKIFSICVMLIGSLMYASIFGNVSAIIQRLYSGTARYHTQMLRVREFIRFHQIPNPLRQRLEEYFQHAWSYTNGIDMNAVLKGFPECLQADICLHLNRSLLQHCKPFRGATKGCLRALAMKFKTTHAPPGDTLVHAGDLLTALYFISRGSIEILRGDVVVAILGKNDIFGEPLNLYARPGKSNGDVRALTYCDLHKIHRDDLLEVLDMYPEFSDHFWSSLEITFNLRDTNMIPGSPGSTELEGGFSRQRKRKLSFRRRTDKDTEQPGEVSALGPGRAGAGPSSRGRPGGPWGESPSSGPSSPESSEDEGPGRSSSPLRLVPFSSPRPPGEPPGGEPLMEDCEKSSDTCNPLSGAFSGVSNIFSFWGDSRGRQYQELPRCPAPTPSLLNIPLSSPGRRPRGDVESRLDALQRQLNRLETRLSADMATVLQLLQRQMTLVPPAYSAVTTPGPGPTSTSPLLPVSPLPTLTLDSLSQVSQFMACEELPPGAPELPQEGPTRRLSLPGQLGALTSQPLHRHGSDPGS
# Assay: qHTS Assay for Small Molecule Inhibitors of the Human hERG Channel Activity (AID 588834);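 note: lower thallium flux fluorescence means stronger hERG block; nearly all actives have a fitted effect of over 50% in size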
# Details: U2OS BacMam hERG, FluxOR thallium flux fluorescence; series mostly up to 46.1 µM
# From the text: NIH Chemical Genomics Center [NCGC]
# National Institutes of Environmental Health Sciences [NIEHS]
# National Toxicology Program [NTP]
# We have developed a 1536-well cell-based assay for quantitative high throughput screening (qHTS) to determine in vitro hERG channel blockage as a measure of cardio toxicity with small molecules. This particular assay uses the U2OS cell line which is derived from human osteosarcoma.
# NCGC Assay Protocol Summary:
# HERG assay (FluxORTM thallium flux assay) was initially developed by Invitrogen/Molecular Probes, and then miniaturized into 1536-well plate in a homogeneous format by NCGC. This assay measures the activity of potassium channel using thallium dye (FluxOR) flux as surrogate measurement for potassium into the cells with a FDSS-7000 kinetic plate reader (Hamamatsu Corp., Hamamatsu City, Japan). The hERG ion channel is transduced into mammalian cells (U2OS) using a baculovirus (Bacmam) construct harboring the hERG K+ ion channel. So far we screened LOPAC1280 library (Sigma), the NTP collection of 1408 compounds, and the NCGC Pharmaceutical Collection (NPC), in which many well defined HERG blockers are present. The rank order potencies of many of these compounds are similar to that of other HERG assays (membrane potential, Rb+ flux, patch clamp, etc). This quick and homogeneous assay is also found to be sensitive, specific, and robust.
# Using the FluxORTM thallium flux assay, the activity of potassium channel using thallium dye (FluxOR) flux as surrogate measurement for potassium into the cells was measured in the U2OS cell line transduced with hERG K+ ion channel using a baculovirus (Bacmam) using Opti-MEM medium (Invitrogen) containing 2% fetal calf serum (FCS, HyCone) following loading buffer addition, compound treatment for around 10 minutes and finally adding stimulation buffer. The assay was performed in black clear Kalypsys 1536-well plates. In the screen, Astemizole was used as positive controls. Library compounds were measured for their ability to cause hERG channel blockage in the cell line, as reflected by a decrease in fluorescence intensity, in a concentration-dependent manner. […] AC50 values were determined from concentration-response data modeled with the standard Hill equation.
# qHTS protocol for hERG-U2OS cellular assay
# [Step] [Parameter] [Value] [Description]
# 1. Day 1: Replace medium in 70-80% confluent T225 flask with 2.5 mL of hERG-BacMam virus plus 12.5 mL of phosphate buffered saline (PBS) (corresponding roughly to a multiplicity of infection ratio of 100 virus particles/cell)
# 2. Incubation: 4 hrs @ room Temperature in Dark
# 3. Reagent; Remove virus; wash once with 25 ml DPBS
# 4. Reagent; 35 ml culture medium
# 5. Incubation; 37 °C overnight
# 6. Day2: Reagent; 3 uL; 2000 U2OS cells/well
# 7. Time; 4 hr; 37 °C incubation
# 8. Loading buffer; 1 uL; 0.7X;
# 9. Incubation: 1hr @ RT in Dark.
# 12. Time; 10min; 37 °C incubation
# 13. Read fluorescence Intensity on FDSS for 10 Sec with 1 sec interval
# 14. Reagent; 1 uL; stimulation buffer
# 15. Read fluorescence Intensity on FDSS for 2 min with 1 sec interval
# 16. Detection; Fluorescence Intensity; FDSS
# Potency is the fitted concentration of half-maximal effect.
row,SMILES,Potency
1,NC(=O)OCCCc1ccccc1,inactive
2,CCNc1nc(Cl)nc(NCC)n1,inactive
3,CN(C)c1ccc(C(=C2C=CC(=[N+](C)C)C=C2)c2ccccc2)cc1,inactive
4,C[C@@H]1CC[C@H]2[C@@H](C)C(=O)O[C@@H]3O[C@@]4(C)CC[C@@H]1[C@]32OO4,inactive
5,CN1C(=O)CN=C(c2ccccc2)c2cc([N+](=O)[O-])ccc21,inactive
6,CC(C)C(Br)C(=O)NC(N)=O (stereo not given),inactive
7,NC(N)=N/N=C/c1c(Cl)cccc1Cl,inactive
8,C[N+]1(C)[C@@H]2CC[C@H]1CC(OC(=O)C(CO)c1ccccc1)C2 (stereo not given in full),inactive
9,NC(=O)CN1CCCC1=O,inactive
10,Clc1ccc(C(OCCN2CCCCC2)c2ccccc2)cc1 (stereo not given),0.891 µM (active)
11,O=C1NCN(c2ccccc2)C12CCN(CCCOc1ccc(F)cc1)CC2,0.355 µM (active)
12,Oc1c(Br)cc(Br)cc1Br,inactive
13,C[C@]12C=CC(=O)C=C1CC[C@@H]1[C@@H]2CC[C@@]2(C)[C@H]1CC[C@]2(C)O,inactive
14,CN(C)C(=O)Oc1cc(OC(=O)N(C)C)cc(C(O)CNC(C)(C)C)c1 (stereo not given),inactive
15,COP(=S)(OC)Oc1ccc(Sc2ccc(OP(=S)(OC)OC)cc2)cc1,inactive
16,c1cc2c(c(N3CCNCC3)c1)OCCO2,inactive
17,ClC1=C(Cl)C2(Cl)C(CBr)CC1(Cl)C2(Cl)Cl (stereo not given),22.4 µM (active)
18,CNC(=O)NC(O)C(Cl)(Cl)Cl (stereo not given),inactive
19,c1ccc2nc(N3CCNCC3)ccc2c1,inactive
20,CCN(CC)C(C)C(=O)c1ccccc1 (stereo not given),inactive

row,SMILES,Potency
1,Oc1ccc(Cl)cc1Cc1cc(Cl)ccc1O,inactive
2,CC(C)NCC(O)c1ccc(N)c(C#N)c1 (stereo not given),inactive
3,C=CCN1CC[C@]23CCCC[C@H]2[C@H]1Cc1ccc(O)cc13,inactive
4,OC(O)C(Cl)(Cl)Cl,inactive
5,O=C(O)c1nn(Cc2ccc(Cl)cc2Cl)c2ccccc12,inactive
6,CCC1(c2cccc(O)c2)CCCCN(C)C1 (stereo not given),inactive
7,CC(N)C(=O)OC(C)(C)Cc1ccc(Cl)cc1 (stereo not given),inactive
10,CN1C[C@@H](NS(=O)(=O)N(C)C)C[C@@H]2c3cccc4c3c(cn4C)C[C@H]21,inactive
11,c1cc(CN2CCCCC2)cc(OCCCNc2nc3ccccc3s2)c1,12.6 µM (active)
12,CC[n+]1c(-c2ccccc2)c2cc(N)ccc2c2ccc(N)cc21,inactive
13,CC(C)=C[C@@H]1[C@@H](C(=O)OCc2coc(Cc3ccccc3)c2)C1(C)C,inactive
14,O=C(CCCN1CCC(n2c(=O)[nH]c3ccccc32)CC1)c1ccc(F)cc1,0.355 µM (active)
15,CCC1(CC)C(=O)NC(=O)NC1=O,inactive
16,CCC(=O)O[C@H]1CC[C@H]2[C@@H]3CCC4=CC(=O)CC[C@]4(C)[C@H]3CC[C@]12C,inactive
17,CCCC(C)C1(CC)C(=O)N=C(S)NC1=O (stereo not given),inactive
18,C[C@]12CC[C@H]3[C@@H](CC=C4C[C@@H](O)CC[C@@]43C)[C@@H]1CC[C@@H]2O,inactive
19,CCOC(=O)c1cncn1C(C)c1ccccc1 (stereo not given),inactive
20,CC(C)(O)C(Cl)(Cl)Cl,inactive
